KKLEB tox: reduces viability of KKLEB cystic fibrosis airway cells | activity change (cytotoxicity), % at 5 µM | hit rate 0.36% among 360,000 | KKLEB CF airway cells viability, ATPlite luminescence, overnight; hits give low values; cells stimulated with P. aeruginosa culture filtrate | AID 602141;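 active = corrected activity change at or below -50% at 5 µM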
Peg3 prom inh: Peg3 promoter activity inhibition | inhibition, % at 20 µM | hit rate 1.7% among 360,000 | AID 588405 | HeLa PEG-Prom luciferase reporter, luminescence, overnight;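 active = inhibition of at least 50% at 20 µM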
HIF-2a block: inhibitors of HIF-2a. 786-0 RCC cells HIF-2a reporter, luciferase luminescence, overnight. inhibition, % at 18.8 µM. hit rate 0.72% among 360,000;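 active = inhibition of the luminescence signal of 40% or more relative to plate controls, in a single-dose primary screen at 18.75 µM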
MITF TRPM1 inh: inhibitors of MITF-driven TRPM1 promoter in melanoma cells; SK-MEL-5 TRPM1 promoter luciferase, 24 h; inhibition, % at 12.5 µM; hit rate 0.83% among 330,000;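 active = mean inhibition across replicates of 60% or more, whatever share of single replicates reaches that level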
CHOP inh: CHOP inhibition in unfolded protein response | CHO-K1 CHOP-promoter luciferase, tunicamycin-induced, 15-18 h | inhibition, % at 10 µM | hit rate 3.8% among 220,000 | AID 2732;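 active = compounds that reduced the stress-induced luciferase reporter signal by more than about 70% of percent inhibition, limit read from the data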
CF NFkB block: inhibitors of cystic fibrosis induced NF-kB | KKLEB NF-kB-GFP reporter, PAF-induced, GFP fluorescence overnight | inhibition, % at 5 µM | hit rate 0.86% among 360,000;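 active = at least 50% inhibition at 5 µM, scaled per plate between neutral and stimulator controls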;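 also: PAF is a Pseudomonas aeruginosa culture filtrate used as stimulus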
CHOP inh conf: confirmation of CHOP induction inhibitors; shares compounds with CHOP inh; hit rate 45% among 2,100; AID 504437; CHO-CHOP promoter luciferase reporter, tunicamycin-induced, luminescence; inhibition, % at 10 µM;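 active = mean of three repeat readings of reporter signal inhibition above a set limit, cut at about 70% in these data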
Each line names hits and unclear results; the compound was inactive in the other large screens (follow-up assays come after a bar, where shown). Only some compounds are listed: those with a hit (about 4.3% of all), similar ones and a draw of the others.

O=S(=O)(Nc1ccc(-n2cccc2)cc1)c1ccc(Cl)cc1Cl	CHOP inh 102.1 | CHOP inh conf inactive
CCOC(=O)/C=c1\s/c(=C\c2sccc2C)c(=O)n1CC(=O)NCc1ccc(C)cc1	CHOP inh 99 (no result: KKLEB tox, Peg3 prom inh, HIF-2a block, MITF TRPM1 inh, CF NFkB block) | CHOP inh conf inactive
Brc1ccc(C2Nc3cccc4cccc(c34)N2)s1	CHOP inh 104.4 | CHOP inh conf inactive
O=C(O)c1cc(S(=O)(=O)Nc2ccc(N3CCCCC3)cc2)ccc1Cl	none
O=C(COC(=O)CNS(=O)(=O)c1ccc(Br)cc1Cl)NC1CCCC1	none (no result: CHOP inh)
Cn1c(=O)c(C(=O)Nc2ncccc2O)c(O)c2ccccc21	CHOP inh 109.9 | CHOP inh conf 84.3
COc1ccc(N(C)S(=O)(=O)c2cccc(C(=O)Nc3nc4ccccc4[nH]3)c2)cc1	none
O=c1/c(=C\c2cccnc2)sc2nc3ccccc3n12	none
Cc1ccc(CNCc2cc3c(C(C)(C)C)nn(-c4ccccc4)c3[nH]c2=O)cc1	CHOP inh 108 | CHOP inh conf 71
c1cc2c3c(cccc3c1)NC1(CCCCCC1)N2	CHOP inh 107 | CHOP inh conf inactive
COc1ccc(C(=O)NCc2ccc(F)cc2)cc1S(=O)(=O)N1CCCC1	none (no result: CHOP inh)
COc1ccccc1-c1nnc(NC(=O)c2ccc(S(=O)(=O)N(C)Cc3ccccc3)cc2)o1	CHOP inh 97.3 (no result: KKLEB tox, Peg3 prom inh, HIF-2a block, MITF TRPM1 inh, CF NFkB block) | CHOP inh conf 97.1
COC(=O)c1sc(-c2ccc(C(C)(C)C)cc2)cc1NC(=O)c1ccccc1C(=O)O	CHOP inh 106 | CHOP inh conf 116
CCOc1cc(C(=O)OCC(=O)N(C)c2ccccc2)cc(OCC)c1OCC	none (no result: CHOP inh)
CCc1nnc(NC(=O)CSc2nc(C3CCCCC3)nc3ccccc23)s1	none
CCCCOCCCNC(=O)C[C@@H]1C[C@@]2(C(=O)OC)CC(C)(C)CC=C2N(CCc2ccc(OC)c(OC)c2)C1=O	none (no result: KKLEB tox, Peg3 prom inh, MITF TRPM1 inh, CHOP inh, CF NFkB block)
O=C(Nc1ccccc1N1CCN(C(=O)c2ccccc2)CC1)c1cc2ccccc2o1	CHOP inh 98 | CHOP inh conf inactive
ONC(=Nc1ccccc1Cl)c1c(F)cccc1F	none (no result: CHOP inh)
CC(=O)Oc1cccc(N2C(=O)c3cccc4c([N+](=O)[O-])ccc(c34)C2=O)c1	none (no result: CHOP inh)
O=C1c2sc3nc4ccccc4n3c2C(=O)N1c1ccccc1Cl	CHOP inh 106 | CHOP inh conf inactive
O=S(c1ccc2ccccc2c1)c1cnns1 (configuration not stated)	CHOP inh 105 | CHOP inh conf inactive
COc1ccc(OC)c2c1C(=O)c1ccccc1C2=O	none (no result: KKLEB tox, Peg3 prom inh, HIF-2a block, MITF TRPM1 inh, CF NFkB block)
C=CCn1c(=O)c(C(=O)Nc2ccccc2O)c(O)c2ccccc21	CHOP inh 104 | CHOP inh conf inactive
CCN(CC)c1ccc2cc(-c3nc4ccccc4[nH]3)c(=O)oc2c1	KKLEB tox -90, Peg3 prom inh 70, MITF TRPM1 inh 79, CHOP inh 100 | CHOP inh conf inactive
O=C(CSc1nnc(CNC(=O)c2ccco2)o1)Nc1ccccc1F	none (no result: CHOP inh)
Cc1nn(-c2ccccc2)c2c1C(c1ccc(F)cc1F)C(C#N)=C(N)O2 (configuration not stated)	CHOP inh 99 | CHOP inh conf inactive
Cc1ccc(Cn2nc(C)c(NC(=O)c3cc(-c4ccc5c(c4)OCO5)on3)c2C)cc1	CHOP inh 105.9 (no result: KKLEB tox, Peg3 prom inh, HIF-2a block, MITF TRPM1 inh, CF NFkB block) | CHOP inh conf inactive
O=C(C[n+]1cn(C(F)F)c2ccccc21)c1ccc(Br)cc1	CHOP inh 101 | CHOP inh conf inactive
Cc1ccc(NN2C(=O)C=C(c3ccc(Cl)cc3)C2=O)cc1	Peg3 prom inh 105, CHOP inh 108 | CHOP inh conf 140
Cc1cc(C(=O)OCC(=O)c2ccc(Cl)c([N+](=O)[O-])c2)c2cccc(C)c2n1	none
COc1cccc(NC(=O)CN(C)C(=O)CCCc2nc3ccccc3s2)c1	none (no result: CHOP inh)
Cc1ccnc(NC(=O)c2sc3ccccc3c2Cl)c1	KKLEB tox -75, CHOP inh 99 | CHOP inh conf inactive
CCC(C)c1ccc(O)c(NC(=O)c2cncc(Br)c2)c1 (configuration not stated)	CHOP inh 111 | CHOP inh conf 82
CCn1cc(C(=O)NC(=S)Nc2sc3c(c2C(=O)OC)CCCCCC3)cn1	CHOP inh 78
CCOC(=S)SCC(=O)Nc1nc(-c2ccc(Br)cc2)cs1	CHOP inh 81.7, CF NFkB block 66.3
C[C@]12CCC(=O)C=C1[C@H](O)C[C@@H]1[C@@H]2[C@@H](O)C[C@@]2(C)[C@H]1CC[C@]2(O)C(=O)CO	none
COc1ccc(OC)c(CCNC(=O)Cn2sc3nc(C)cc(C)c3c2=O)c1	CHOP inh 98 (no result: KKLEB tox, Peg3 prom inh, HIF-2a block, MITF TRPM1 inh, CF NFkB block) | CHOP inh conf inactive
Cc1ccccc1NC(=O)CSc1nc(N)c(C#N)c(-c2cccs2)c1C#N	CHOP inh 105 | CHOP inh conf inactive
O=C(C(=O)N1CCC(Cc2ccccc2)CC1)c1cccc(Br)c1	none (no result: KKLEB tox, Peg3 prom inh, MITF TRPM1 inh, CHOP inh, CF NFkB block)
CC1=C(C)C(=O)N(CCC(=O)O)C1=O	none
CCCn1c(=S)[nH]c2cc(C(=O)N3CCc4ccccc4C3)ccc2c1=O	CHOP inh 101.9 | CHOP inh conf inactive
Cc1occc1C(=O)N=Nc1c(O)[nH]c2ccc(Br)cc12	none (no result: KKLEB tox, Peg3 prom inh, HIF-2a block, MITF TRPM1 inh, CF NFkB block)
COC(=O)c1[nH]c2ccc(C)cc2c1NC(=O)Nc1ccc(OC)cc1	CHOP inh 101 | CHOP inh conf inactive
Cc1cc(NC(=O)NC2(C(F)(F)F)Oc3ccc(Cl)cc3O2)no1 (configuration not stated)	CHOP inh 98.9 | CHOP inh conf 114.3
O=C(NC1CC(=O)N(c2ccccc2)C1)C1CC1 (configuration not stated)	none (no result: CHOP inh)
Cc1cccc(NC(=O)CSc2nncn2N)c1C	none (no result: MITF TRPM1 inh, CHOP inh)
CCn1c(C)nc2cc(-c3nnc(-c4c(-c5ccccc5)noc4C)o3)ccc21	CHOP inh 102 | CHOP inh conf 85
CN(C)C(=O)CSc1nnc(-c2ccc(S(=O)(=O)N3CCCC3)cc2)n1C	none (no result: CHOP inh)
COCOCCn1cc(CN2CCS(=O)(=O)N(Cc3ccc(-c4ccncc4)cc3)C(C(C)C)C2=O)nn1 (configuration not stated)	none (no result: MITF TRPM1 inh, CHOP inh)
CC1CC(C)CN(CCC(=O)Nc2ccc(Br)cc2)C1 (configuration not stated)	none (no result: CHOP inh)
Cc1ccc(C(=O)COC(=O)c2cc(=O)[nH]c3ccccc23)cc1C	CHOP inh 102 | CHOP inh conf inactive
O=C(COC(=O)Cc1c(Cl)cccc1Cl)Nc1ccc(OC(F)(F)F)cc1	CHOP inh 109 | CHOP inh conf 86
Nc1nc2cc(Cl)ccc2cc1C(=O)NCCCc1ccccc1	none (no result: KKLEB tox, Peg3 prom inh, MITF TRPM1 inh, CHOP inh, CF NFkB block)
